The values below come from PubChem BioAssay (NCATS).

In assay [1] the target is Cytochrome P450 3A4 (Homo sapiens) (UniProt P08684). Nature of the assay: qHTS Assay for Inhibitors and Substrates of Cytochrome P450 3A4 (AID 884). Further: nearly all actives have a fitted effect of over 50% in size. Further: potency means the concentration at half of the fitted maximal effect. On activity change, negative = inhibition: series mostly up to about 57 µM. The method, boiled down: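 20 nM human CYP3A4 with 25 uM Luciferin-PPXE (at KM) in 200 mM KPO4, preincubated 10 min with compound; NADPH regeneration started a 60 min RT reaction. Luciferin detected by luminescence, normalized to 57 uM ketoconazole as full inhibition.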
Chain of Cytochrome P450 3A4 (Homo sapiens) (P08684 whole entry, looked up): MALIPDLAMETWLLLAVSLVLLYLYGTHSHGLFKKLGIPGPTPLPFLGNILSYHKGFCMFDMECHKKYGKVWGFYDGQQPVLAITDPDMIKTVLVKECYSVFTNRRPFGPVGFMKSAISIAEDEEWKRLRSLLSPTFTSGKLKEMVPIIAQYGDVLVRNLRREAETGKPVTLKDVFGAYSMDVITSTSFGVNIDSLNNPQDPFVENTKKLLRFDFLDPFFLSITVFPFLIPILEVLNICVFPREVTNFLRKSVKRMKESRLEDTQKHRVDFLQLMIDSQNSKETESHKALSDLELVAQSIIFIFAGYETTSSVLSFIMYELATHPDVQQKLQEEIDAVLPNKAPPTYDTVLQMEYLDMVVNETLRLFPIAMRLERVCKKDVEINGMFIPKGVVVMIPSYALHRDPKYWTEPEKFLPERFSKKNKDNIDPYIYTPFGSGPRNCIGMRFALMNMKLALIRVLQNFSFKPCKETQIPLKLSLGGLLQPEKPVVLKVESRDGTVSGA

In assay [2] the target is Cytochrome P450 2C9 (Homo sapiens) (UniProt P11712). Nature of the assay: qHTS Assay for Inhibitors and Substrates of Cytochrome P450 2C9 (AID 883). Further: nearly all actives have a fitted effect of over 60% in size. Further: potency means the concentration at half of the fitted maximal effect. The method, boiled down:
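Human CYP2C9 (10nM) hydroxylated Luciferin-H (100uM, at its KM) to luciferin in 25mM KPO4. Compound was preincubated 10 min at 37C, then NADPH regeneration started a 60 min reaction at 37C. Luminescence was read after detection reagent, normalized to 57uM sulphaphenazole.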
A general note: In qHTS, concentration-response curves come from the screen itself.

A short description of assay [3]: qHTS Assay for Identification of Small Molecule Agonists for Hypoxia Response Element Signaling Pathway (AID 914; active means well fitted activation curve with a large enough effect in the signal ratio, with a control signal flat, not every such curve was filed as active; the % refers to the signal ratio). Particulars: ME-180 (cervical carcinoma) HRE-bla reporter, beta-lactamase ratio, CoCl2, 17 h; hits give high values. The gist of the method: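 HRE-bla ME-180 assay for agonist-like enhancement of an EC50 CoCl2 stimulus: 17 h at 37 degrees Celsius, CCF4 for 2.5 h, ratiometric 460/530 nm signal converted to %Activity and fitted to AC50.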

The target of assay [4] is Cytochrome P450 2C19 (Homo sapiens) (UniProt P33261). As to the kind of experiment: qHTS Assay for Inhibitors and Substrates of Cytochrome P450 2C19 (AID 899). Further: nearly all actives have a fitted effect of over 60% in size. Further: potency means the concentration at half of the fitted maximal effect. The method, boiled down:
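Human CYP2C19 (5nM) with Luciferin-H EGE at 10uM (its KM) in 50mM KPO4 was preincubated with compound for 10 min at 37C. NADPH regeneration started a 60 min 37C reaction. Luciferin was read by luminescence, normalized to 57uM ketoconazole.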

Assay [5] has as its target Cytochrome P450 3A4 (Homo sapiens) (UniProt P08684). As to the kind of experiment: qHTS Assay for Activators of Cytochrome P450 3A4 (AID 885). Further: nearly all actives have a fitted effect of over 65% in size. The method, boiled down: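 Human CYP3A4 (20 nM) with Luciferin-PPXE at 25 uM (its KM) in 200 mM KPO4; 10 min compound preincubation, then NADPH regeneration and 60 min reaction at RT. Luciferin read by luminescence; normalized to 57 uM ketoconazole full inhibition.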

Structures are written as SMILES. “And” between values parts separate entries of the source, which are not always exact repeats. Equal values may be shown once. A number with no mark means an inactive call. Results filed as inconclusive are left out. Entries that show only a call come without a potency. The source made the active and inactive calls. Unless noted, the call rests on the fitted dose curve; in most records, active means well fitted curve in the direction sought with a large enough effect; inconclusive means small, poorly fitted or top-dose-only effect, or another doubt; inactive means no such curve, though single readings can be large; an effect the other way counts as inactive or inconclusive.

Chain of Cytochrome P450 2C19 (Homo sapiens) (P33261 whole entry, looked up): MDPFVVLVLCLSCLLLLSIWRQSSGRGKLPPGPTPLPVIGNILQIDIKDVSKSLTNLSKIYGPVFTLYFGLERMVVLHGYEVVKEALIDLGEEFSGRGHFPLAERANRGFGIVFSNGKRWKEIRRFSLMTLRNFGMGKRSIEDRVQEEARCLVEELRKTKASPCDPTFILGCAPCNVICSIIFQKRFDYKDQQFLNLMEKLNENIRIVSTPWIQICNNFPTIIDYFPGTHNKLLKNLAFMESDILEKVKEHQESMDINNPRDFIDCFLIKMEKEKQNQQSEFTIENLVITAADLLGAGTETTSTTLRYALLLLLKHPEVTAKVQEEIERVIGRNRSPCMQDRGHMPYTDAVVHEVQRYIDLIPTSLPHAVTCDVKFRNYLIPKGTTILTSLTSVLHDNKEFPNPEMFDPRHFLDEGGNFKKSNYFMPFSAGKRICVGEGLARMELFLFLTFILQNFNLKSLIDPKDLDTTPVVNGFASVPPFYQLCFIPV
Chain of Cytochrome P450 2C9 (Homo sapiens) (P11712 whole entry, looked up): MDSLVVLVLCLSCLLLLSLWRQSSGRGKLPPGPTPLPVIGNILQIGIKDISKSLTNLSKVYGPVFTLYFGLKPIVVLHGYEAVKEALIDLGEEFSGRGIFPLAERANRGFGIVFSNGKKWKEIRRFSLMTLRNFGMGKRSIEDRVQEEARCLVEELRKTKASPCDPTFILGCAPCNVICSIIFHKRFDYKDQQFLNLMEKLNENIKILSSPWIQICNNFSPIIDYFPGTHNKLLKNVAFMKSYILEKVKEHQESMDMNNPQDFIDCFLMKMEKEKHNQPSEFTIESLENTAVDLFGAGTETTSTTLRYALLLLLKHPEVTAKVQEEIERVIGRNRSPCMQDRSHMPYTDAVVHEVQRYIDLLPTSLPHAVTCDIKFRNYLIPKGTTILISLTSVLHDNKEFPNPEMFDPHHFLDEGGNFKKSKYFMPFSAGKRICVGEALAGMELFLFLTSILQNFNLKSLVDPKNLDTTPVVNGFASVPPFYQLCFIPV

On to `[C-]#[N+]/C(C#N)=C\c1cc(C(C)(C)C)c(O)c(C(C)(C)C)c1`, for which the Potency in assay [1] was 3.98 µM (active). Regarding `CCCN1[C@H](C(=O)OC)C[C@@]2(O)[C@@H](O)[C@@H](O)[C@@H](O)C[C@@H]12`, the Potency result in assay [1] is “inactive”. Take `OB(O)c1ccc(Br)cc1`: in assay [1], the Potency result was “inactive”. On to `c1ccc(-c2ccc(CN3C[C@@H]4C(c5ccccc5)C5(c6ccccc6)CC4(C5)[C@H]3c3ccccc3)cc2)cc1` (some centres undefined), for which the Potency result in assay [1] was “inactive”. With `COC(=O)[C@@H]1C[C@@H]2CC[C@@H](O)C[C@@H]2N1Cc1ccc(OC)cc1`, the Potency in assay [1] is 15.8 µM (active). For `COC(=O)[C@@H]1C[C@@]2(O)[C@H](O)[C@H](O)[C@H](O)C[C@H]2N1CC1CC1`, the Potency result in assay [1] was “inactive”. Regarding `CO[C@H]1COC(=O)C/C=C\[C@@H](C)COC(=O)[C@H]2CCCN2C(=O)C/C=C\[C@H]1C`, in assay [2], the Potency entry was “inactive”. For the same compound, the activation in assay [3] was 11.3%. For `C[C@@H](c1ccccc1)N1C(=O)[C@H]2[C@@H]3[C@H](O)[C@H](O)CC(=O)[C@H]3CC[C@H]2C1=O`, the Potency entry in assay [2] was “inactive”. In assay [3], the activation was -2.53% and -2.06%.

Turning to `COC(=O)[C@@H]1C[C@@]2(O)[C@@H](O)[C@@H](O)[C@@H](O)C[C@H]2N1Cc1ccc(N2CCOCC2)cc1`, the Potency entry in assay [1] is “inactive”.

With `COC(=O)c1ccc(C23CC4(C2)[C@H](CN(Cc2ccc(-c5ccccc5)cc2)[C@@H]4c2ccccc2)C3c2ccccc2)cc1` (some centres undefined), in assay [1], the Potency entry is “inactive”. Still for that read-out and setting: with `COC(=O)c1cccc(C23CC4(C2)[C@H](CN(Cc2ccc(-c5ccccc5)cc2)[C@@H]4c2ccccc2)C3c2ccc(Cl)nc2)c1` (some centres undefined) the entry was “inactive”. Same read-out and setting: with `N#Cc1ccc(C23CC4(C2)[C@H](CN(Cc2ccc(-c5ccccc5)cc2)[C@@H]4c2ccccc2)C3c2ccc(C(F)(F)F)cc2)cc1` (some centres undefined) the entry was “inactive”.

In the case of `FC(F)(F)c1ccc(C2[C@H]3CN(CC4CCCCC4)[C@H](c4ccccc4)C34CC2(c2ccccc2)C4)cc1` (some centres undefined), the Potency entry in assay [1] is “inactive”. Same read-out and setting: with `C=CCN1CCc2c(cc(O)c(O)c2Cl)C(c2cccc(C)c2)C1` (centres undefined) the entry was “inactive”; with `CC(=O)c1ccsc1B(O)O`, “inactive”; with `OB(O)c1ccc(Cl)s1`, “inactive”. As for `Cc1cc(N)c2cc(OCCOc3ccc4nc(C)cc(N)c4c3)ccc2n1`, in assay [1], the activity change, negative = inhibition was -0.402% [at 11.4 µM]. For `O=C(O)c1ccc(B(O)O)cc1`, in assay [1], the Potency result is “inactive”. Same read-out and setting: for `CN(C)/C=N/c1cc(=O)n(C)c(=O)n1CC1CC1` the value was “inactive”; for `Cn1c(=O)c(C(=O)COC(=O)c2cc(C(F)(F)F)nc3ccccc23)c(N)n(Cc2ccccc2)c1=O`, “inactive”.

For the compound `COc1ccc(B(O)O)cc1`, the Potency entry in assay [1] was “inactive”. On the same count and under the same terms, with `CCC1=C2CC[C@H]3C(=O)N(C)C(=O)[C@H]3[C@H]2[C@@]2(C)C(=O)N(CC3CC3)C(=O)N2C1=O` the entry was “inactive”; with `CCCCCCCCCCCCCCCCCC(=O)NCCc1ccc(O)c(O)c1`, “inactive”; with `Nc1cccc(B(O)O)c1`, “inactive”. Regarding `CN(C)/C=N/c1cc(=O)n(C)c(=O)n1Cc1ccccc1`, the Potency entry in assay [1] is “inactive”. On the same count and under the same terms, with `OB(O)c1ccc(B(O)O)cc1` the entry was “inactive”; with `COC(=O)[C@@H]1C[C@@]2(O)[C@H](O)[C@H](O)[C@H](O)C[C@H]2N1Cc1ccc(C(C)(C)C)cc1`, “inactive”.

Consider `CCC1=C2CC[C@H]3C(=O)NC(=O)[C@H]3[C@H]2[C@@]2(Cc3ccccc3)C(=NCC3CC3)OC(=O)N2C1=O`, for which the Potency in assay [1] was 15.8 µM (active). Take `C#CCCCO/N=C1/C[C@@H](O)[C@@H](O)[C@@H]2[C@H]3C(=O)N(c4ccc(F)cc4F)C(=O)[C@@H]3CC[C@@H]12`: the Potency in assay [1] was 3.16 µM (active). On the same count and under the same terms, for `OB(O)c1cc2ccccc2o1` the value was “inactive”; for `Cc1ccc(B(O)O)cc1`, “inactive”; for `COC(=O)[C@@H]1C[C@@]2(O)[C@H](O)[C@H](O)[C@H](O)C[C@H]2N1Cc1ccc(C)s1`, “inactive”. Consider `COc1ccc(O[C@H]2C=C[C@@H](c3ccccc3)O[C@H]2COC(=O)CC/C(C)=N\OC[C@@H](O)[C@H]2O[C@H]3OC(C)(C)O[C@H]3[C@@H]2O)cc1`, for which the Potency in assay [2] is 1.58 µM (active); in assay [4], 0.005 µM (active).

Consider `C#CCCCO/N=C1/[C@H]2O[C@@H]2[C@@H](O)[C@H]2[C@H]1CCn1c(=O)n(Cc3cc4c(cc3Cl)OCO4)c(=O)n12`, for which the Potency result in assay [2] and in assay [4] was “inactive” throughout. With `O=Cc1ccsc1B(O)O`, in assay [1], the Potency result was “inactive”. Turning to `N#Cc1ccc(C23CC4(C2)[C@H](CN(Cc2ccc(C(F)(F)F)cc2)[C@@H]4c2ccccc2)C3c2ccc(Cl)nc2)cc1` (some centres undefined), in assay [1], the Potency result is “inactive”. `COc1ccc(O[C@H]2C=C[C@@H](c3ccccc3)O[C@H]2COC(=O)N2CCCCC2)cc1`: the Potency was 2.51 µM (active) in assay [2] and 0.501 µM (active) in assay [4].

In the case of `CC(C)c1ccccc1S(=O)(=O)c1cc(N)c2ncccc2c1[N+](=O)[O-]`, the Potency in assay [1] is 1 µM (active).

Consider `C=CC[C@@H]1C=C[C@@H](O/N=C\[C@@H](OC)[C@H](C)/C=C\CC(=O)OC)[C@@H](CO)O1`, for which the Potency in assay [1] is 3.16 µM (active). For the same compound, the activity change, positive = activation in assay [5] was -64.1% [at 11.4 µM]. In the case of `CCC1=C(OC(=O)N(CC)CC)N2C(=O)OC(=NCc3ccccc3)[C@]2(C)[C@H]2C1=CC[C@H]1C(=O)NC(=O)[C@H]12`, the Potency in assay [1] was 5.01 µM (active). In addition, the Potency result in assay [5] was “inactive”. Take `CCC1=C(OC(=O)N(CC)CC)N2C(=O)OC(=NCCOC)[C@]2(Cc2ccccc2)[C@H]2C1=CC[C@H]1C(=O)NC(=O)[C@H]12`: the Potency in assay [1] is 6.31 µM (active). Besides, in assay [5], the Potency entry is “inactive”.
